# Data: PubChem BioAssay
# Unmarked numbers belong to inactive results. Activity calls are given as the source filed them.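 How the source made its calls: active means z-score of at least 1.8 in each of two replicates, scored against plate mean and spread of sample wells; inactive means the rest.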
# Assay: viability rescue of complex I mutant cybrids, primary screen, cell-based, galactose medium, ATP luminescence (AID 1645843);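 further: positive z means more ATP and so rescue of galactose-driven cybrid death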
# Conditions: complex I mutant cybrid cells, 72 h, hits give high values
row,Compound,z-score
1,O=C(Nc1n[nH]c(Cc2ccccc2)n1)N1CCN(C(=O)c2ccco2)CC1,2.72 (active)
2,CCCCCNC(=O)N1CCC2(CC1)Nc1ccccc1N(CC)C2=O,-0.065
3,CC1Cc2cc(C(=O)N3CCC(Cn4cc(C5CC5)nn4)CC3)ccc2O1 (stereo not given),-0.53
4,CCCCc1cn(C2CCN(C(=O)C3CCCCCC3)CC2)nn1,-0.56
5,CCn1ncc(NC(=O)Cn2ccc(C(=O)OC)n2)n1,-0.44
6,COc1ccc2c(c1)C=C(CNc1cccnc1)CO2,0.615
7,FC(F)(F)c1cccc(Cc2noc(CCCN3CCCCC3)n2)c1,0.61
8,O=C1CN(c2ncnc3sccc23)CCN1Cc1ccc(F)cc1,0.19
9,Cc1ccn2cc(C(=O)N(CC(C)C)CC(C)C)nc2c1,-0.515
10,CC(CCCC(C)(C)O)CCNCC1CCN(c2ccccc2)C1 (stereo not given),-0.605
11,Cc1cnc(CNC(=O)c2cccc(Nc3ncnc4c3cnn4C)c2)cn1,-0.83
12,Cc1nsc(NC(=O)N2CCCCC2c2ccc(F)cc2)n1 (stereo not given),-0.445
13,Cc1ccc2c(C(=O)N3CCC(C)(C)C3)cc(-c3cnn(C(C)C)c3)nc2c1,-0.01
14,CN1CCN(C(=O)c2ccc3c(c2)CCO3)CC1=O,0.07
15,Cc1ccc(CC(=O)Nc2ccnn2C2CCCCC2)cc1F,0.325
16,COc1ccccc1C(=O)N1CCN(C(=O)c2nc3ccccc3c(=O)[nH]2)CC1,0.365
17,O=c1c2c3c(sc2ncn1CCF)CCCCC3,-0.535
18,Clc1ccc(C(Cn2ccnc2)OCc2csc3c(Cl)cccc23)c(Cl)c1 (stereo not given),0.155
19,COc1cc(C)ccc1C(=O)N1CCC(Cn2cc(C3CC3)nn2)CC1,-0.52
20,CC(C)c1ncc(C(=O)N2CCC(n3cc(-c4ccccn4)nn3)CC2)cn1,0.26

row,Compound,z-score
1,CC(C)c1nc(Cn2cnc3sc4c(c3c2=O)CCCC4)cs1,1.35
2,CCCC1CCCN1Cc1ccccc1OC1(C(=O)O)CCCC1 (stereo not given),-0.265
3,Cc1ccsc1-c1cccc(C(=O)c2nccn2C)c1,0.225
4,COc1ccc(C(C)=O)c(OC2(C(=O)O)CCSCC2)c1,-0.58
5,CCn1cnc(NC(=O)NC2CCN(Cc3ccncc3)CC2)n1,3.54 (active)
6,O=C(C1CCCCCC1)N1CCC(n2cc(C3CC3)nn2)CC1,-0.53
7,Cn1ccnc1C(=O)c1cccc(-c2ccccc2Cl)c1,-0.515
8,CC(C)CN1CCN(Cc2ccco2)C(CCO)C1 (stereo not given),-0.595
9,Cc1ccc(Nc2nc(N)nc(-c3ccc(C(=O)N(C)C)cc3)n2)cc1,2.23 (active)
10,CCc1cc(-c2cccc(C)c2C)nc(N(C)C)n1,1.21
11,O=C1NCCN(C(=O)c2ccccc2)C1Cc1ccccc1 (stereo not given),-0.54
12,O=C(Nc1cccc(N2CCCC2=O)c1)c1cc(C(F)(F)F)ccc1Cl,-0.405
13,Cc1nc(C(=O)N(Cc2cccnc2)Cc2ccc3c(c2)OCO3)cs1,-0.675
14,CCn1nc(CC(C)C)cc1C(=O)N1CCC(n2cc(C(C)(C)O)nn2)CC1,-0.53
15,CCn1ncc2[nH]c(-c3c(OC)ccc4ccccc34)nc21,0.04
16,Cc1nc(C(C)Nc2ncnc3sccc23)cs1 (stereo not given),0.845
17,CCCCCN1C(=O)C2(CCN(C(=O)N3CCCC3)CC2)Nc2ccccc21,-1.2
18,CCN1CC(Cn2cnc3c(C)c(C)ccc3c2=O)CC1=O (stereo not given),-0.145
19,Cc1ccc(-c2nn(CC(=O)Nc3cnn(C)n3)c3ccccc23)c(F)c1,-0.4
20,CC1CCCCN1Cc1ccc(-c2nc(CCn3cccn3)cc(=O)[nH]2)cc1 (stereo not given),-0.245
